Binding signal data for one sequence are collected here from publication PMC7862700, “An all-to-all approach to the identification of sequence-specific readers for epigenetic DNA modifications on cytosine”.

Common to all, as to assay: DAPPL (digital affinity profiling via proximity ligation, sequencing); 10 mM Tris-HCl pH 7.5, 50 mM NaCl, 1 mM DTT, 4% glycerol, room temperature, 30 min; GST-TFs on glutathione beads, 16-mer random dsDNA library, 0.1% formaldehyde crosslink after washing; high values mean tight binding
Details in all cases: protein: recombinant; tags: N-terminal GST; dsDNA, one strand shown

The target in test [1] is T1, ELK4 (Homo sapiens, UniProt P28324-2 1-405).
T1 sequence: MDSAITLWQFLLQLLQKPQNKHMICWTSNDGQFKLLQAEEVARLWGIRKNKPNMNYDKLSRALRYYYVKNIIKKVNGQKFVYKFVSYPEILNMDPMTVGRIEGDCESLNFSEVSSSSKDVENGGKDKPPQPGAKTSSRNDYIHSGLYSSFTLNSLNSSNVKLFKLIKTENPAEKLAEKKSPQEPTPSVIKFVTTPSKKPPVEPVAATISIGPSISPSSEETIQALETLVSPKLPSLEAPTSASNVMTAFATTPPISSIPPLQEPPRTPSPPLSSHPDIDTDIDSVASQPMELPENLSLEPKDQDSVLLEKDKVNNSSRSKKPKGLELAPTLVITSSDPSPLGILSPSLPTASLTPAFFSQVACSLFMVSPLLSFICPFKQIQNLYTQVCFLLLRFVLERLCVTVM
A digest of the protocol: (§1)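 GST fusions of human transcription factors were expressed in yeast and captured with glutathione beads. Once given DNA barcodes and pooled alongside a tag-only sample, they were incubated for 30 min at room temperature with 200 nmole of a random double-stranded 16-mer DNA library in Tris/NaCl/DTT/glycerol buffer, then washed, crosslinked (0.1% formaldehyde), proximity-ligated, PCR-amplified and sequenced on an Illumina NextSeq500. The binding signal of each hexamer is its read frequency for a factor divided by its frequency for the tag-only sample.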

The target in test [2] is T2, ETV2 (Homo sapiens, UniProt O00321 1-342).
T2 sequence: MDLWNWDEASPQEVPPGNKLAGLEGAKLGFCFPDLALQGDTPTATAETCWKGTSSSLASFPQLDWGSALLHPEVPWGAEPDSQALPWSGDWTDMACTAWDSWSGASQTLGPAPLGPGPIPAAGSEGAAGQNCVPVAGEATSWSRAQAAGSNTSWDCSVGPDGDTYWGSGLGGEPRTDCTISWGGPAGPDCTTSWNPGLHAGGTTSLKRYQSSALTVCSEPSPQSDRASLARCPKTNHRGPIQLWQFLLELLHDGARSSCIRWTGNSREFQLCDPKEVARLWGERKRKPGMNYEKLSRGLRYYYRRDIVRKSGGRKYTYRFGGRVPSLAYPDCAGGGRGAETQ
A digest of the protocol:
as §1

Test [3] concerns the target T3, ELF3 (Homo sapiens, UniProt P78545 1-371).
T3 sequence: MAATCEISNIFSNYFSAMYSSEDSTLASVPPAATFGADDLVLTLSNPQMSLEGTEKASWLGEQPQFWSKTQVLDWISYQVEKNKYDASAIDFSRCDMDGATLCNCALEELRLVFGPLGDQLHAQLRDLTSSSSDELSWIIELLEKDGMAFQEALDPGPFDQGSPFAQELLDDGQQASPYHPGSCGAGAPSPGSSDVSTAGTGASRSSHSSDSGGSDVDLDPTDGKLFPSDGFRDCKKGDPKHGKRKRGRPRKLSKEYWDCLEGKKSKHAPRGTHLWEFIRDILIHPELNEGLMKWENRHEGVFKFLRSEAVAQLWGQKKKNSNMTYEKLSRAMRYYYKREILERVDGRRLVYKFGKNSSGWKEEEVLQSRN
A digest of the protocol: as §1

Test [4] has as its target ETV1 (Homo sapiens, UniProt P50549 1-477). Put shortly:
as §1

Test [5] concerns the target T4, ERF (Homo sapiens, UniProt P50548 1-548).
T4 sequence: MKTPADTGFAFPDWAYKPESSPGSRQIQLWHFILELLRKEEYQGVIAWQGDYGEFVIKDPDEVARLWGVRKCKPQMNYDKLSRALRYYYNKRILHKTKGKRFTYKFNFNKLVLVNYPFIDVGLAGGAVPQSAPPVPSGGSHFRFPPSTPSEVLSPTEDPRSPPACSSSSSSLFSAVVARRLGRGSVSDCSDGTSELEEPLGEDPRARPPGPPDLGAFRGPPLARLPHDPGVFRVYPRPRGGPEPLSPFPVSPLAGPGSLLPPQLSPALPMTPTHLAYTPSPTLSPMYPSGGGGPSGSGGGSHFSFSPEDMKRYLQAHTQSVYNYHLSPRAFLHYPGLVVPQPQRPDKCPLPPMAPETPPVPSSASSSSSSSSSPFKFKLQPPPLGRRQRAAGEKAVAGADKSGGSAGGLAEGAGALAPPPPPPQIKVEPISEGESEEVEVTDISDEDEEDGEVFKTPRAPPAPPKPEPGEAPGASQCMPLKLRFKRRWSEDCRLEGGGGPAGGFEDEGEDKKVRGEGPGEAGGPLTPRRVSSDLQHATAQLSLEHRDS
Put shortly: as §1

Test [6] addresses T5, ETV3L (Homo sapiens, UniProt Q6ZN32 1-361).
T5 sequence: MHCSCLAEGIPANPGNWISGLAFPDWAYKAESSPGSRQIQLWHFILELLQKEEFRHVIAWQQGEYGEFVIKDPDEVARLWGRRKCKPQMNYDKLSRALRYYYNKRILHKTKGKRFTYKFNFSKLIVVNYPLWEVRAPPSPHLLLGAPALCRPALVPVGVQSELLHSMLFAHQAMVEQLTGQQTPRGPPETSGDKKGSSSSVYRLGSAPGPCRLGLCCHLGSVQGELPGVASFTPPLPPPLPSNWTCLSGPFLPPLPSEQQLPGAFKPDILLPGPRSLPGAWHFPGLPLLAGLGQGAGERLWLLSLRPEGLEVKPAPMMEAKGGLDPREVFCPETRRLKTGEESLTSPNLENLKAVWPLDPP
A digest of the protocol:
as §1

Test [7] addresses T6, ETS2 (Homo sapiens, UniProt P15036 1-469).
T6 sequence: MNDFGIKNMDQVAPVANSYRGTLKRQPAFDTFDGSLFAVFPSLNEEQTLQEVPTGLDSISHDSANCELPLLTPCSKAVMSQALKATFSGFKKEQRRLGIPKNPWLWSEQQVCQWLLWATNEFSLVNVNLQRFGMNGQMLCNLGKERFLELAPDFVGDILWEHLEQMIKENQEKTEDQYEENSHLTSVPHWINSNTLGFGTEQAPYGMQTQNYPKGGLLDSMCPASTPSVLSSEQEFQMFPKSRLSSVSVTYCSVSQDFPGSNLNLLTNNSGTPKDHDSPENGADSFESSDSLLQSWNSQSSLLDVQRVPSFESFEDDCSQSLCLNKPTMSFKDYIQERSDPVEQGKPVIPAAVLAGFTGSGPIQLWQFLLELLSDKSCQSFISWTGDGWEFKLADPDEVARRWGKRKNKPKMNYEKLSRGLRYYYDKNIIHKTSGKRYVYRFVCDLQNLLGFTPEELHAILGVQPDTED
Put shortly:
as §1

Test [8] has as its target T7, ETV7 (Homo sapiens, UniProt Q9Y603 1-341).
T7 sequence: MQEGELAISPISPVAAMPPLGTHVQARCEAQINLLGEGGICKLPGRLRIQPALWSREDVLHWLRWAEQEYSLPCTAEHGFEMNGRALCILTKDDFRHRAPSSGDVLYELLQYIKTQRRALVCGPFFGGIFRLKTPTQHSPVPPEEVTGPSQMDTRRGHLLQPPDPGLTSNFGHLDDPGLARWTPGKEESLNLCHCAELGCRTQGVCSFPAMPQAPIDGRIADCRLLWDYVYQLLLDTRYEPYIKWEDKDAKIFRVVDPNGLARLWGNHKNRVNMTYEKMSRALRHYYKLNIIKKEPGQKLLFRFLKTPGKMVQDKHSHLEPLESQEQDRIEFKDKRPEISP
A digest of the protocol:
as §1

Test [9] addresses T8, ETV3 (Homo sapiens, UniProt P41162-2 1-143).
T8 sequence: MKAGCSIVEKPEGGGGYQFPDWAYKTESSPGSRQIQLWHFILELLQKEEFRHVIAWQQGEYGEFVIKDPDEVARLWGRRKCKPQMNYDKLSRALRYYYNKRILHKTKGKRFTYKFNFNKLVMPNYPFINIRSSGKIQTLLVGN
A digest of the protocol:
as §1

For test [10], the target named is ETV6 (Homo sapiens, UniProt P41212 1-452). A digest of the protocol: as §1
Chain of ETV6 (P41212 whole entry): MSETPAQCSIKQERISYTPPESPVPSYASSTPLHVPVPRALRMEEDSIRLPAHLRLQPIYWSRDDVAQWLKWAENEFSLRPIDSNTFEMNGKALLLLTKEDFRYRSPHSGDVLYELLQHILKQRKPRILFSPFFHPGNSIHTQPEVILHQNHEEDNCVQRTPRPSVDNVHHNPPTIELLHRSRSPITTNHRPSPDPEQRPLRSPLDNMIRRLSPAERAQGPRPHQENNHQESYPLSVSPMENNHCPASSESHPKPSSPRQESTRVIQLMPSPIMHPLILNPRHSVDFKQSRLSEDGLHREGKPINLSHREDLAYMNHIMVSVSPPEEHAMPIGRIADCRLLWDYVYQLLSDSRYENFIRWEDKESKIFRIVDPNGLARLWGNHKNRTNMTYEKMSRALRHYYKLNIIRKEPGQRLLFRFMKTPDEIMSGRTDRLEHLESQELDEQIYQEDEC

Chain of ETV1 (P50549 whole entry): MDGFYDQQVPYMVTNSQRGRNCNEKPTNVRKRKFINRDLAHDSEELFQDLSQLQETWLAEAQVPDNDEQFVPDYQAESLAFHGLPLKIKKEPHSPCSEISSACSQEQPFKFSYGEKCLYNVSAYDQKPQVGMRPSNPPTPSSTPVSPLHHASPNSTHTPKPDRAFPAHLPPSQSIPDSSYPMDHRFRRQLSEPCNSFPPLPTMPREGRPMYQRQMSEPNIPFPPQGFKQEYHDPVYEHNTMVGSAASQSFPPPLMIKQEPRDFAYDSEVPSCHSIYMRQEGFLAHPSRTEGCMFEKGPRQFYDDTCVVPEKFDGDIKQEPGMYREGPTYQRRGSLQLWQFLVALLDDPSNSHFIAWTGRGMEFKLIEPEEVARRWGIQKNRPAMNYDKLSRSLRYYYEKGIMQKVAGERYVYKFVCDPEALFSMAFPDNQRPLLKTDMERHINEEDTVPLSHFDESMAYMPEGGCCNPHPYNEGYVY

With AAGATC, the binding signal in test [1] was 1.01 fold enrichment (6-mer frequency, TF over GST control); in test [2], 1.13 fold enrichment (6-mer frequency, TF over GST control); in test [3], 1.15 fold enrichment (6-mer frequency, TF over GST control); in test [4], 1.08 fold enrichment (6-mer frequency, TF over GST control); in test [5], 1.12 fold enrichment (6-mer frequency, TF over GST control); in [6], 1.03 fold enrichment (6-mer frequency, TF over GST control). Moreover, the binding signal in [7] was 1.05 fold enrichment (6-mer frequency, TF over GST control); in [8] it was 1.08 fold enrichment (6-mer frequency, TF over GST control); in [9] it was 1.12 fold enrichment (6-mer frequency, TF over GST control); in test [10], 1.01 fold enrichment (6-mer frequency, TF over GST control).
